The text below walks through data of PubChem BioAssay (EPA / NIEHS).

“And” between values parts separate entries of the source, which are not always exact repeats. Identical values can stand only once. Where a structure was tested more than once in an assay, its records may differ in their call. The source made the active and inactive calls. Rule for the calls: active = hit-call score of the fitted dose curve at least 0.9, where 1 is the maximum; inactive = score below 0.9.

Assay [1] can be described thus: BSK_hDFCGF_SRB: Viability Assessment in the BioMAP Diversity Plus: hDFCGF Assay (AID 2283061).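 Note: cells exposed to compound for 24 h before the read.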 The note with it: primary human foreskin fibroblasts. A digest of the protocol: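 Human foreskin fibroblasts in 96-well plates were treated 24 h. Total protein was measured by 0.1% SRB staining after 10% TCA fixation, read at 560 nm. Data were fitted bidirectionally against DMSO.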

Read-out in assay [2]: TIMP metallopeptidase inhibitor 1 (TIMP1), TIMP1 (gene 7076)
In words: BSK_hDFCGF_TIMP1: BioMAP Diversity Plus: hDFCGF Assay for TIMP metallopeptidase inhibitor 1 (TIMP1) Biomarker Activity (AID 2283062). Particulars: primary human foreskin fibroblasts; actives raise or lower the signal. A digest of the protocol:
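Human foreskin fibroblast primary cultures dosed for 24 h; secreted/surface TIMP-1 quantified by ELISA. Bidirectional curve fitting against DMSO baseline; cytotoxicity tracked in parallel cultures by SRB total-protein staining.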

Read-out in assay [3]: Monokine induced gamma interferon (MIG), CXCL9 (gene 4283)
The assay can be described thus: BSK_hDFCGF_MIG: BioMAP Diversity Plus: hDFCGF Assay for Monokine induced gamma interferon (MIG) Biomarker Activity (AID 2283063). The note with it: primary human foreskin fibroblasts; actives raise or lower the signal. A digest of the protocol:
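MIG/CXCL9 measured by ELISA 24 h after dosing primary human skin fibroblasts. Activity fitted in both directions against DMSO controls. Cytotoxicity was checked in parallel cultures by SRB staining read at 560 nm.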

Read-out in assay [4]: Matrix Metallopeptidase 1 (MMP1), MMP1 (gene 4312)
The assay can be described thus: BSK_hDFCGF_MMP1: BioMAP Diversity Plus: hDFCGF Assay for Matrix Metallopeptidase 1 (MMP1) Biomarker Activity (AID 2283064). Particulars: primary human foreskin fibroblasts; actives raise or lower the signal. In short, it runs like this:
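hDFCGF primary fibroblasts (human foreskin); chemical added; 24 h; MMP1 by ELISA; bidirectional fit vs DMSO.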

Read-out in assay [5]: Vascular cell adhesion molecule 1 (VCAM1), VCAM1 (gene 7412)
The assay can be described thus: BSK_hDFCGF_VCAM1: BioMAP Diversity Plus: hDFCGF Assay for Vascular cell adhesion molecule 1 (VCAM1) Biomarker Activity (AID 2283065).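 For AC50: VCAM-1 protein level quantified by ELISA after 24 h chemical exposure.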 The note with it: primary human foreskin fibroblasts; actives raise or lower the signal. A digest of the protocol: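 Human foreskin fibroblast primary cells dosed with chemical, VCAM-1 measured by ELISA at 24 h. Bidirectional curve fitting relative to DMSO as negative control/baseline.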

Read-out in assay [6]: Plasminogen activator inhibitor-1 (PAI1), SERPINE1 (gene 5054)
The assay can be described thus: BSK_hDFCGF_PAI1: BioMAP Diversity Plus: hDFCGF Assay for Plasminogen activator inhibitor-1 (PAI1) Biomarker Activity (AID 2283066). Particulars: primary human foreskin fibroblasts; actives raise or lower the signal. In short, it runs like this:
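PAI-1 levels, determined by ELISA, served as the endpoint in human foreskin fibroblast cultures exposed to compound for 24 h, with DMSO as baseline.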

Read-out in assay [7]: Intercellular Adhesion Molecule 1 (ICAM1), ICAM1 (gene 3383)
The assay can be described thus: BSK_KF3CT_ICAM1: BioMAP Diversity Plus: KF3CT Assay for Intercellular Adhesion Molecule 1 (ICAM1) Biomarker Activity (AID 2283067). Particulars: primary human keratinocytes with fibroblasts; actives raise or lower the signal. In short, it runs like this:
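Human keratinocyte–foreskin fibroblast co-culture was treated for 24 h. Cell-surface ICAM-1 was quantified by ELISA, fitted bidirectionally relative to DMSO. Cytotoxicity was checked in parallel cultures by SRB total-protein staining.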

Read-out in assay [8]: Interferon-gamma inducible Protein 10 (IP10), CXCL10 (gene 3627)
The assay can be described thus: BSK_KF3CT_IP10: BioMAP Diversity Plus: KF3CT Assay for Interferon-gamma inducible Protein 10 (IP10) Biomarker Activity (AID 2283068). Particulars: primary human keratinocytes with fibroblasts; actives raise or lower the signal. A digest of the protocol: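 KF3CT co-culture (keratinocytes + foreskin fibroblasts), 24 h compound, IP-10 by ELISA; bidirectional fit vs DMSO baseline.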

Assay [9] can be described thus: BSK_KF3CT_SRB: Viability Assessment in the BioMAP Diversity Plus: KF3CT Assay (AID 2283069).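 Note: total protein by sulforhodamine B staining as a cytotoxicity measure; read 24 h after compound addition; fitted for both signal gain and loss against DMSO baseline.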 The note with it: primary human keratinocytes with fibroblasts. A digest of the protocol: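 Keratinocytes co-cultured with foreskin fibroblasts (human primary); chemical added, 24 h; fix 10% TCA, stain 0.1% SRB, A560. Bidirectional fit vs DMSO.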
Read-out in assay [10]: Interleukin-1 alpha (IL1a), IL1A (gene 3552)
The assay can be described thus: BSK_KF3CT_IL1a: BioMAP Diversity Plus: KF3CT Assay for Interleukin-1 alpha (IL1a) Biomarker Activity (AID 2283070). Particulars: primary human keratinocytes with fibroblasts; actives raise or lower the signal. In short, it runs like this: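 Chemicals were dosed onto co-cultured human keratinocytes and foreskin fibroblasts, IL-1a was quantified by ELISA at 24 h, and activity was fitted in both directions relative to DMSO controls.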

Turning to `CS(=O)(=O)OCCCCOS(C)(=O)=O`, the outcome in [1], in assay [2], in [3], in assay [4], in assay [5] and in assay [6] was inactive. Moreover, the result in [7], in assay [8], in assay [9] and in [10] was inactive.
`C=CC(C)(O)CCC=C(C)C` (stereo not drawn): the outcome in assay [1], in assay [2], in [3], in [4], in assay [5] and in assay [6] was inactive. For the same compound, the result in assay [8], in assay [9] and in assay [10] was inactive.
Take `CSCCC=O`: the outcome in assay [1], in [2], in assay [3], in assay [4], in assay [5] and in [6] was inactive. Besides, the result in [8], in assay [9] and in assay [10] was inactive.
Regarding `CC=Cc1ccc(OCC)c(O)c1`, the outcome in assay [1], in [2], in assay [3], in assay [4], in assay [5] and in assay [6] was inactive. Moreover, the outcome in assay [8], in assay [9] and in assay [10] was inactive.
For the compound `COc1ccc(CCN2CCC(Nc3nc4ccccc4n3Cc3ccc(F)cc3)CC2)cc1`, the result in assay [1], in assay [3], in assay [4], in [5], in assay [8] and in assay [9] was inactive. For the same compound, the result in assay [10] was inactive. The figures for the AC50 in assay [2] and in assay [6] were 6.47 µM (active) and 7.58 µM (active), respectively.
Take `O=CN1CCOCC1`: the outcome in assay [1], in assay [2], in assay [3], in [4], in assay [5] and in [6] was inactive. For the same compound, the result in [8], in assay [9] and in assay [10] was inactive.
Regarding `CC(C)(N=C=O)c1cccc(C(C)(C)N=C=O)c1`, the result in [1], in assay [2], in assay [3], in [4], in [5] and in [6] was inactive. Further, the result in assay [7], in assay [8], in assay [9] and in assay [10] was inactive.
On to `c1ccc2cc(Nc3ccc(Nc4ccc5ccccc5c4)cc3)ccc2c1`, for which the result in assay [1], in assay [2], in [3], in assay [4], in [5] and in assay [6] was inactive. The outcome in assay [7], in [8], in [9] and in assay [10] was inactive.
Turning to `CCCCOC(=O)CCCCCCCC(=O)OCCCC`, the outcome in [1], in assay [2], in assay [3], in assay [4], in [5] and in assay [6] was inactive. Further, the result in assay [8], in assay [9] and in [10] was inactive.
Regarding `COc1ccc(OC)c(N=Nc2c(O)ccc3ccccc23)c1`, the AC50 in [1] is 8.26 µM (active); in [2], 4.02 µM (active); in [3], 1.93 µM (active); in assay [4], 14.2 µM (active); in assay [5], 1.42 µM (active); in assay [10], 8.38 µM (active). In addition, the result in assay [6], in assay [8] and in assay [9] was inactive.
As for `CCOC(=O)C(C#N)=C(c1ccccc1)c1ccccc1`, the result in assay [1], in assay [2], in [3], in [4], in assay [5] and in assay [6] was inactive. Besides, the outcome in assay [8], in assay [9] and in assay [10] was inactive. Besides, in [5], the AC50 was 14.6 µM (active).
Take `C=C(C)[C@H]1CC=C(C)C(=O)C1`: the result in assay [1], in assay [2], in [3], in [4], in assay [5] and in [6] was inactive. The outcome in assay [8], in [9] and in assay [10] was inactive.
Consider `CC1(C)C2=CCCC(C)(C)[C@]23CC[C@H]1C3`, for which the AC50 in [1] was 31.9 µM (active); in assay [2], 31.2 µM (active); in assay [5] it was 32.9 µM (active); in assay [6], 32.9 µM (active). For the same compound, the outcome in [3], in assay [4], in [7], in assay [8], in assay [9] and in assay [10] was inactive.
With `CCCCCCC(CO)CCCC` (stereo not drawn), the concentration at half-maximal activity (AC50) in assay [1] is 30.8 µM (active) and 31.4 µM (active); in assay [2] it was 30.9 µM (active) and 35.9 µM (active); in assay [3] it was 34 µM (active) and 30.5 µM (active); in assay [4] it was 31.1 µM (active) and 30.7 µM (active); in assay [5] it was 32.5 µM (active) and 36.7 µM (active); in assay [6], 29.9 µM (active) and 36.3 µM (active). For the same compound, the AC50 is 38.1 µM (active) and 36.7 µM (active) in assay [8]; 35.6 µM (active) and 36.1 µM (active) in [9]; 33.4 µM (active) and 30.3 µM (active) in [10].
Consider `CCCCN(CCCC)C(=O)N(CCCC)CCCC`, for which the AC50 in [1] is 10.3 µM (active); in assay [2] it was 9.64 µM (active); in assay [3] it was 11.9 µM (active); in [4] it was 11.5 µM (active); in assay [5], 9.04 µM (active); in [6], 11 µM (active). Besides, the AC50 in assay [8] is 11 µM (active); in assay [9], 8.91 µM (active); in [10] it was 10.5 µM (active).
For `c1ccc(CCc2ccccc2)cc1`, the AC50 in assay [1] was 30.3 µM (active); in assay [2] it was 36.6 µM (active); in assay [4], 36.7 µM (active); in assay [5], 30.9 µM (active); in assay [6], 31.1 µM (active); in [8] it was 30 µM (active). The AC50 in assay [9] is 28.5 µM (active); in [10], 25.2 µM (active). Moreover, the outcome in [3] was inactive.
In the case of `O=C1c2ccccc2C(=O)c2c(O)ccc(O)c21`, the outcome in assay [1], in [2], in assay [3], in [4], in [5] and in [8] was inactive. The result in assay [9] and in assay [10] was inactive. The concentration at half-maximal activity (AC50) in assay [6] is 4.59 µM (active).
In the case of `CC(C=O)Cc1ccc(C(C)(C)C)cc1` (stereo not drawn), the values for the AC50 in assay [1], in [2] and in assay [6] were 35.5 µM (active), 31.9 µM (active) and 27.4 µM (active), respectively. For the same compound, the result in assay [3], in assay [4], in assay [5], in [7], in [8] and in assay [9] was inactive. In [10], the result was inactive.

What is called AC50 is the concentration giving half of the maximal activity seen.
